Experimental data: PubChem BioAssay (NCI)
Where “and” joins values, the source holds several entries; their conditions need not be identical. Equal entries are not always repeated. The panel holds about 79,000 compounds, 15% with a hit somewhere; the sample as a whole holds those more often. Calls of active or inactive are those of the source. Cut-off read from the data, not from the text of the source: active = growth inhibition above about 70%; inactive = the rest.

Columns and labels:
[1] = NCI Yeast Anticancer Drug Screen. Data for the rad50 strain (AID 155);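 note: 0% = growth of vehicle-only cultures of the same strain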; conditions: S. cerevisiae rad50 strain growth inhibition, stronger effect = higher value; at 50.0 µM unless noted
In short: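 Relative growth inhibition (compound vs vehicle) was measured in yeast with a defined repair-gene alteration.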

[2] = NCI Yeast Anticancer Drug Screen. Data for the mec2-1 strain (AID 157); conditions: S. cerevisiae mec2-1 strain, stronger effect = higher value; at 50.0 µM unless noted
In short: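 Vehicle-treated cultures served as reference for growth inhibition of compound-exposed mec2-1 yeast.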

[3] = NCI Yeast Anticancer Drug Screen. Data for the sgs1 mgt1 strain (AID 161);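 note: 0% = growth of cultures given vehicle only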; conditions: S. cerevisiae sgs1 mgt1 strain, stronger effect = higher value; at 50.0 µM unless noted
In short: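 Inhibition of yeast growth, normalised to vehicle-treated controls, is reported for a strain bearing genetic alterations in DNA damage repair.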

[4] = NCI Yeast Anticancer Drug Screen. Data for the cln2 rad14 strain (AID 165);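 note: 0% = growth equal to vehicle treated cultures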; conditions: S. cerevisiae cln2 rad14 strain, stronger effect = higher value; at 50.0 µM unless noted
In short: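 Each compound was tested on cln2 rad14 yeast. Inhibition of growth was calculated against vehicle-exposed controls.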

[5] = NCI Yeast Anticancer Drug Screen. Data for the bub3 strain (AID 167); conditions: S. cerevisiae bub3 mutant strain, stronger effect = higher value; at 50.0 µM unless noted
In short: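 Screening used yeast with an engineered genetic alteration affecting cell cycle control. Compound-exposed cultures were compared with vehicle cultures, and reduced growth was taken as inhibition.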

[6] = NCI Yeast Anticancer Drug Screen. Data for the mlh1 rad18 strain (AID 175); conditions: S. cerevisiae mlh1 rad18 strain growth inhibition, stronger effect = higher value; at 50.0 µM unless noted
In short: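 Vehicle-treated cultures served as the reference for growth inhibition in a yeast strain carrying DNA damage repair alterations exposed to each compound.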

Measured: growth inhibition

Cn1c2c(c(=O)c3cc(O)ccc31)CC(O)C(C)(C)O2 (stereo not given)
inactive: [1] -8.9% | [2] -10.8% | [3] -11.7% | [4] -11% | [5] 8.8% | [6] -2.7%

COc1cc(C(=O)c2cc3c(cc2C(=O)O)OCO3)cc(OC)c1OC
inactive: [1] -7.6% | [2] 0.85% | [3] 2.9% | [4] -30.6% | [5] 8.5% | [6] -2.05%

O=S(=O)([O-])[O-].O=c1[nH]cnc2[nH]ncc12.O=c1[nH]cnc2[nH]ncc12.[Zn+2]
inactive: [1] -26.2% | [2] 4.15% | [3] -15.9% | [4] 3.65% | [5] -20.8% | [6] -17.6%

COc1ccc(/C=C(/NC(=O)c2ccccc2)C(=O)O)c(OC)c1
inactive: [1] -7.35% | [2] -5.1% | [3] 1.2% | [4] -61.4% | [5] -10.1% | [6] -9.65%

CCCSc1nc(C(=O)O)cc(=O)[nH]1
inactive: [1] -8.9% | [2] -13.8% | [3] -4.8% | [4] -44.2% | [5] -5.1% | [6] -8.15%

CCN(CC)CCC(=O)c1ccccc1
inactive: [1] -7.5% | [2] -4.25% | [3] -8.45% | [4] -7.25% | [5] -20.1% | [6] -7.85%

C=CC(=O)Nc1ccccc1
inactive: [1] 16.4% | [2] -8.05% | [3] 8.25% | [4] -8.35% | [5] -10% | [6] 5.55%

C/C(N)=N\O
inactive: [1] 20.1% | [2] 4.1% | [3] 2.45% | [4] 9.85% | [5] 0.1% | [6] 1.65%

CC1(C)OC(=O)C(Cc2ccccc2)(Cc2ccccc2)C(=O)O1
inactive: [1] 2.2% | [2] -19.9% | [3] -11.8% | [4] 30.1% | [5] -17.1% | [6] -13.9%

CN(Cc1ccccc1Cl)C(=S)NC1CCCCC1
active: [2] 88.8% | [3] 86% | [5] 81.3% | [6] 85.5%
inactive: [1] 62% | [4] 34.8%

CC(=O)CC(C)(C)c1cc(-c2ccccc2)on1
inactive: [1] 20.8% | [2] 5.4% | [3] -6.25% | [4] -61.6% | [5] 19.4% | [6] 12.8%

COc1cc2ccc3c4ccccc4cnc3c2cc1OC
inactive: [1] 8.1% | [2] 5.4% | [3] 0% | [4] 18.2% | [5] 13.7% | [6] 13.2%

N#CSc1ccc(NN)cc1
inactive: [1] 11.2% | [2] -2.05% | [3] 30.4% | [4] -4.65% | [5] 33.7% | [6] 1.55%

CC(=O)CC(=O)Nc1ccc(-c2ccc(NC(=O)CC(C)=O)c(Cl)c2)cc1Cl
inactive: [1] -22.2% | [2] -27.7% | [3] -10.2% | [4] 1.9% | [5] -16.6% | [6] -6.35%

CC1CCC2C(=O)OC(=O)C2C1 (stereo not given)
inactive: [1] 6.2% | [2] -10.2% | [3] 11.6% | [4] 23.6% | [5] 18.4% | [6] 4.7%

COC(=O)c1ccccc1NC(=O)Cc1ccccc1
inactive: [1] -0.5% | [2] -27.1% | [3] 15.9% | [4] -5.65% | [5] 37.2% | [6] -15.7%

CNc1c(F)c(C#N)c(F)c(F)c1C#N
inactive: [1] 9.35% | [2] -6.95% | [3] -16.6% | [4] -8.95% | [5] 0.55% | [6] 1.75%

CC(C)(Oc1ccc(C(=O)c2ccc(Cl)cc2)cc1Cl)C(=O)N1CCN(c2ccccc2)CC1
inactive: [1] 2% | [2] -46.1% | [3] -0.85% | [4] -55% | [5] -9.2% | [6] -5.9%

CC(=O)NC(CCC(=O)O)C(=O)O (stereo not given)
inactive: [1] -0.55% | [2] -14.9% | [3] -7.15% | [4] -6.2% | [5] -20.1% | [6] -1.6%

Oc1ccc2ccccc2c1/C=C/c1ccc2c(Br)cc(Br)c(O)c2n1
inactive: [1] 60.6% | [2] 41.1% | [3] 28.7% | [4] 38% | [5] 64.9% | [6] 65.3%

CCOC(=O)c1c(-c2ccccc2)csc1NS(=O)(=O)c1ccc(C)cc1
active: [1] 81.8% | [2] 78.2% | [3] 87% | [4] 82.3% | [5] 81.8% | [6] 90.6%

C=CCCC(=O)CC(=O)OCc1ccccc1
inactive: [1] -7.2% | [2] -31% | [3] -1.15% | [4] 8.05% | [5] -37% | [6] 16.1%

N/C1=C/C(=O)NC(=O)c2c(c3ccccc3oc2=O)C1
inactive: [1] -5.7% | [2] 0.9% | [3] 8.5% | [4] 5% | [5] 7.3% | [6] -29.6%

CCCCCCCCCCCC(=O)NC(=S)Nc1cccc(O)c1
active: [1] 84.3% | [3] 74.4% | [4] 90.3% | [5] 93% | [6] 81.4%
inactive: [2] 63.8%

[CH3][Sn]([CH3])([S]P(=S)(c1ccccc1)c1ccccc1)[S]P(=S)(c1ccccc1)c1ccccc1
inactive: [1] 25.1% | [2] 31.7% | [3] 18.7% | [4] -15.8% | [5] 19.1% | [6] 43.9%

CCC1CN2CCc3cc(OC)c(OC)cc3C2CC1=O (stereo not given)
inactive: [1] -11.3% | [2] -5.4% | [3] -8.65% | [4] -2.65% | [5] 1.15% | [6] -22.1%

ClC(Cl)(Cl)c1ncnc2nc[nH]c12
inactive: [1] -15.1% | [2] -11.8% | [3] 0.5% | [4] 9.95% | [5] -16.9% | [6] 13.3%

CC(C)N(C(=O)C12C3C4C1C1C2C3C41C(=O)N(C(C)C)C(C)C)C(C)C (stereo not given)
inactive: [1] -1.85% | [2] -9.2% | [3] -12.9% | [4] -1% | [5] 8.45% | [6] -26.5%

C(=N\N1CN(/N=C/c2ccccc2)C(c2ccccc2)C1c1ccccc1)/c1ccccc1 (stereo not given)
inactive: [1] -6.2% | [2] -3.15% | [3] 4.5% | [4] 7.35% | [5] -1.65% | [6] 7.05%

CCN1CCC(S(=O)(=O)CCS(=O)(=O)C2CCN(CC)C2)C1 (stereo not given)
inactive: [1] -6.3% | [2] 0.55% | [3] 11.7% | [4] 3.6% | [5] 17.3% | [6] 2.05%

CN(C)C(=S)Oc1c([N+](=O)[O-])cc([N+](=O)[O-])cc1C(C)(C)C
active: [1] 94% | [2] 89.9% | [3] 93.8% | [4] 78% | [5] 92.6% | [6] 95%

CCc1n[nH]c(=O)n1-n1c(C)ccc1C
inactive: [1] -15.8% | [2] -25.9% | [3] -5.2% | [4] 3.15% | [5] -33% | [6] -15.2%

CCN(CC)CC(=O)Nc1ccc2c(c1)C(=O)c1ccc(NC(=O)CN(CC)CC)cc1C2=O
inactive: [1] 22.1% | [2] 8% | [3] -4.5% | [4] 16.4% | [5] -1.2% | [6] -8%

O=C1CCC(c2nc3ccccc3[nH]2)N1Cc1ccccc1 (stereo not given)
inactive: [1] 13.9% | [2] 2.3% | [3] 18.1% | [4] 4.35% | [5] 6.4% | [6] 18.9%

N#Cc1nc(C2CC2)oc1N
inactive: [1] -18.7% | [2] -2.65% | [3] -22.9% | [4] 0.35% | [5] -25.2% | [6] 1.65%

O=C(Nc1ccc(F)cc1)c1ccc([N+](=O)[O-])cc1
inactive: [1] 0.5% | [2] -1% | [3] 36.1% | [4] -9.6% | [5] 19% | [6] 8.15%

Cc1nn(C(=O)c2ccc(Cl)cc2)c2c1C(c1ccc([N+](=O)[O-])cc1)SC(N)=N2 (stereo not given)
inactive: [1] -14.8% | [2] 7.4% | [3] 16.4% | [4] -16.8% | [5] -16.1% | [6] -4.1%

COC(=O)CC(NC(=O)OCc1ccccc1)C(=O)NCC(=O)Oc1ccc([N+](=O)[O-])cc1 (stereo not given)
inactive: [1] 21.1% | [2] 11.8% | [3] 12.2% | [4] 12.2% | [5] 5.75% | [6] 8.5%

Nc1ccc2c(O)cc(S(=O)(=O)O)cc2c1
inactive: [1] 39% and 26.9% | [2] 5.1% and 0.25% | [3] 4.5% and -20.9% | [4] -29.1% and -73% | [5] 19.6% and 4.85% | [6] 3.7% and 10.4%

O=C1c2ccc3c4ccccc4n(-c4ccccc4)c3c2C(=O)N1c1ccc(Cl)cc1
inactive: [1] -11.8% | [2] -2.95% | [3] -26.2% | [4] 24.9% | [5] -18.4% | [6] -7.05%
